# From PubChem BioAssay AID1044 (The Scripps Research Institute Molecular Screening Center, 2008)
# Hit rate of the full screen: of about 16,000 compounds, about 240 (1.5%) were called active. This is one part of a sample in which actives are shown more often than they occur. A number with no mark means an inactive call. Cut-off read from the data, not from the text of the source: active = activation above about 80%; inactive = the rest.
# Biological target: Sphingosine 1-phosphate receptor 1 (Homo sapiens) (UniProt P21453)
# Sequence (P21453 whole entry, looked up): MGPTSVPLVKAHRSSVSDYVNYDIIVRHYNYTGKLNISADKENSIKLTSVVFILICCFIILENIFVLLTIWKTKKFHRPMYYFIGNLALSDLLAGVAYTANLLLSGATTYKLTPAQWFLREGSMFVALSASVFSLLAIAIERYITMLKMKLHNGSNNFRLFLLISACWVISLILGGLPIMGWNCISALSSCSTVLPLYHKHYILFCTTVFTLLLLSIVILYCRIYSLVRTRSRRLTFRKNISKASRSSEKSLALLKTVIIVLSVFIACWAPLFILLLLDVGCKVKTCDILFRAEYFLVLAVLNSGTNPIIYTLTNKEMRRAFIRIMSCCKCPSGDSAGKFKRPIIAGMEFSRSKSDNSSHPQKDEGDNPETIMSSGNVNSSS
# Assay: S1P1 (human) receptor agonism (AID 1044)
# Conditions: S1P1 agonist cell-based reporter assay; at 4.5 µM; stronger effect = higher value
row,Structure (SMILES),activation
1,CCOC(=O)O/N=C(\N)c1ccc(Cl)cc1,3.02%
2,O=C(NCCO)NCCSc1ccc(F)cc1,-13.1%
3,N#Cc1ccc(OS(=O)(=O)c2cc(C(F)(F)F)cc(C(F)(F)F)c2)cc1,0.18%
4,Cc1oc(-c2ccc(Cl)cc2)cc1C(=O)N1CCOCC1,6.2%
5,COC(OC)c1ccc(C#N)c(SCC(=O)Nc2ccc(C(F)(F)F)cc2)n1,-16.6%
6,O=C1NC(=O)c2cc([N+](=O)[O-])c(Sc3c(Cl)cccc3Cl)cc21,16.5%
7,CCCc1c(C(=O)O)cnn1-c1ccc(Cl)cc1,-21.8%
8,O=C(O)c1ccccc1Nc1ccccc1F,2.49%
9,COC(=O)c1ccsc1NC(C)=O,-7.53%
10,Cc1cc(CNCC(O)C(F)(F)F)no1 (stereo not given),-6.99%
11,COc1cc(CCN=Cc2ccccc2O)c([N+](=O)[O-])cc1OC,-11.4%
12,CCc1ccc(S(=O)(=O)Nc2ccc(C)c(NS(C)(=O)=O)c2)cc1,6.03%
13,O=C(NCc1ccc(F)cc1F)c1cc(C(F)(F)F)cc(C(F)(F)F)c1,-5.72%
14,Cc1ccc(NC(=O)c2ccccc2NC(=O)c2ccccc2)cc1,-30.9%
15,N#Cc1sccc1Br,-1.57%
16,Cc1onc(-c2ccccc2)c1C(=O)Sc1ccc(C(F)(F)F)cn1,-5.64%
17,Fc1cccc(Cl)c1CN1CCN(c2ncnc3scc(-c4cccs4)c23)CC1,10.1%
18,COC(=O)c1ccc(S(=O)(=O)NNC(=O)c2cn3cc(C(F)(F)F)cc(Cl)c3n2)n1C,-20.2%
19,NNC(=O)c1cc2ccccc2s1,8.06%
20,CCCCCCNC(=O)NCCCCCC,-9.06%
21,NNC(=O)c1csc(COc2ccc(C3SCCS3)cc2)n1,83% (active)
22,O=C(NCc1cc2ccccc2s1)C1CN(C(c2ccccc2)c2ccccc2)C1,-7.79%
23,Clc1ccc(-c2csc(-c3cnccn3)n2)s1,1.06%
24,Fc1ccc(Oc2nc(Oc3ccc(F)cc3)nc(N3CCSCC3)n2)cc1,-33.1%
25,NNC(=O)CSc1nnc(-c2ccccc2)n1-c1ccccc1,2.03%
26,CC1(C)CCc2cc(-c3ccnc(SCC(=O)c4ccccc4)n3)ccc2O1,-11.3%
27,Cc1onc(-c2ccccc2)c1CNS(=O)(=O)c1ccc2c(c1)OCCN2C,-10.4%

row,Structure (SMILES),activation
1,CC(C)S(=O)(=O)/C(C#N)=C/c1ccccc1OC(F)(F)F,-23.8%
2,COC(=O)CCN1CCc2cc(N=Nc3ccc(C(F)(F)F)cc3)ccc21,99.2% (active)
3,O=C(O)CC(CC(=O)Oc1ccccc1N1CCCCC1)c1ccccc1 (stereo not given),-2.68%
4,CCOC(=O)c1sc(SCCS(=O)(=O)c2ccc(Cl)cc2)c(C#N)c1-c1ccccc1,-6.04%
5,Cc1ccc(S(=O)(=O)NC(=O)NCCSCc2ccco2)cc1,-7.47%
6,O=[N+]([O-])c1ccc(-c2ccc(I)cc2)cc1,1.05%
7,S=C(NNC(=S)NC1CC2C=CC1C2)NC1CC2C=CC1C2 (stereo not given),-6.61%
8,Cc1cc(C2=CSC3=NCCN23)ccc1Cl,8.4%
9,CC(C)N(C(=O)c1ccc(-c2ccccc2F)cc1)C(C)C,5.33%
10,COc1ccc(NC(NC(=O)c2ccc(OC)cc2)(C(F)(F)F)C(F)(F)F)cc1,4.17%
11,O=c1cc(-c2ccccc2)cc(-c2ccccc2)o1,-7.4%
12,CSc1nc2c(c(/C=C/c3ccccc3)c1C#N)CCC2,-18.1%
13,Cc1nc(C(=O)NNC(=S)Nc2ccccc2C(F)(F)F)cs1,-8.43%
14,O=C(Nc1ccc(Cl)cc1)c1csc(COc2ccc3nonc3c2)n1,-33.9%
15,O=[N+]([O-])c1ccc(-c2nnnn2Cc2c(Cl)cccc2Cl)cc1,38.8%
16,CCOC(=O)C(NC(=O)c1ccco1)(Nc1cc(C)ccn1)C(F)(F)F (stereo not given),-12.4%
17,O=C(Nc1ccc(F)cc1OC(F)(F)F)N1CCC(O)CC1,-2.84%
18,CC1CC(NC(=O)/C(C#N)=C/c2ccc[nH]2)CC(C)(C)C1 (stereo not given),-5.85%
19,COC(=O)c1c(C(=O)OC)c2n(c1C)CCS2,10.2%
20,O=C(NCc1cccnc1)c1ccccc1NC(=O)c1c(F)cccc1F,10.3%
21,O=C1CSC(=S)N1c1ccc(N2CCCCCC2)c(N2C(=O)CSC2=S)c1,0.84%
22,CC(=O)c1cc([N+](=O)[O-])c(NC2CCCCC2)s1,-14.1%
23,CCOC(=O)N/N=C(\C)c1cccc(NC(C)=O)c1,3.43%
24,O=C(CNC(=O)c1ccccc1F)c1ccc(Br)cc1,84.7% (active)
25,CCOC(=O)c1c(N/N=C\c2ccccc2O)n[nH]c1C,-16.7%
26,N#Cc1cncc(Br)c1,-9.98%
27,Cc1noc(C)c1C(=O)N1CCOCC1,-1.85%

row,Structure (SMILES),activation
1,Cn1ncc(Br)c1NC(=O)C(C)(C)C,1.4%
2,COc1ccc(CCNCC(O)Cn2ccc3ccccc32)cc1OC (stereo not given),5.51%
3,NC(N)=N/C(N)=N/c1nnc(C(F)(F)F)s1,-5%
4,Cc1ccc([N+](=O)[O-])c(C(=O)NCC(=O)O)c1,-20%
5,Clc1ccc(CO/N=C/c2nc3ccccc3s2)cc1,87% (active)
6,CC1(C)c2ccccc2-n2c1cc(O)c(-c1ccccc1)c2=O,-11.7%
7,Cc1nc(C(F)(F)F)ccc1NC(=O)/C=C\C(=O)O,-31%
8,Cc1csc(/N=C/N(C)C)c1C#N,-3.89%
9,O=C(O)c1nccnc1C(=O)O,-16.2%
10,O=[N+]([O-])c1cc(C(F)(F)F)ccc1OCCO,8.3%
11,CC(C)c1ccc(NNS(=O)(=O)c2ccc(Cl)c(Cl)c2)cc1,-3.29%
12,N#CC(C#N)=CNc1c(F)cccc1Cl,48.9%
13,c1ccc2sc(-c3csc(-c4ccc5c(c4)OCCO5)n3)nc2c1,7.46%
14,CCOc1ccc(NC(=S)N2CCC(c3ccccc3OC)CC2)cc1,-5.17%
15,CCOC(=O)c1sc2ccccc2c1N,-24.7%
16,c1ccc2c(c1)NC(C1Nc3ccccc3O1)O2 (stereo not given),-3.26%
17,CCCCCCCCc1ccc(C(=O)O)cc1,19.6%
18,CCOC(=O)c1c(NS(=O)(=O)c2cccc3nsnc23)sc(C)c1C,117% (active)
19,CC1(C)C=Cc2cc(-c3noc(-c4ccccc4)n3)ccc2O1,96.3% (active)
20,Clc1ccc(-c2csc(N/N=C\c3ccn[nH]3)n2)cc1,8.84%
21,O=C(c1ccc(F)cc1)C1CCN(Cc2cn[nH]c2-c2ccccc2)CC1,-8.25%
22,CC(C)S(=O)(=O)c1cscc1N/C=C(/C#N)C(=O)c1cccs1,21.3%
23,CCOC(=O)c1sc(SC)c(-c2ccccc2)c1N,103% (active)
24,CCOC(=O)NC(=S)NC12CC3CC(CC(C3)C1)C2,-14.8%
25,COc1cccc(C(=O)c2sc3nsc(SCc4ccc(F)cc4)c3c2N)c1,50.7%
26,Cc1c(C(=O)Nc2ccccc2)sc2cc(C(C)(C)C)sc12,23.4%
27,Cn1cc(Br)c(-c2ccc(NC(=O)Nc3ccc(Cl)cc3)cc2)n1,48.5%

row,Structure (SMILES),activation
1,CCOC(=O)c1c(-c2ccco2)csc1NC(=O)Nc1ccc(Cl)cc1,-5.82%
2,OC1(C#Cc2ccccc2)CCN(Cc2ccccc2)CC1,-10.7%
3,CCOC(=O)C/C(N)=C(\C#N)C(=O)OCC,-0.14%
4,CCOC(=O)NC(=O)/C(=C/NC(C)C)C(=O)OCC,22.7%
5,O=c1c2c(nc3nc[nH]n13)CCC2,1.21%
6,Cc1nnsc1-c1nnc(SCC(=O)c2ccc3c(c2)OCO3)n1C1CC1,0.92%
7,O=C1/C(=C/c2ccc3c(c2)OCO3)CCC/C1=C\c1ccc2c(c1)OCO2,11.5%
8,O=C1c2ccccc2O[C@@H](c2ccccc2)[C@@H]1NC1CCCCC1,75.6%
9,O=C1c2ccccc2C(=O)N1CCCN1CCN(Cc2c(F)cccc2Cl)CC1,-0.27%
10,Cc1nn(S(=O)(=O)c2ccc(Cl)cc2)cc1-c1ccccc1,-1.3%
11,Cc1cc2nc(C)c(C)nc2cc1C,-24.7%
12,O=C(Nc1ccccc1)O/N=C1/CCCc2occc21,-2.45%
13,Cn1c(=O)c(C#N)cn(-c2ccccc2)c1=O,-15.9%
14,CC1=C(C(=O)O)N2C(=O)[C@H](NC(=O)[C@@H](N)c3ccccc3)C2SC1 (stereo not given in full),8.53%
15,CCCCc1c(COC)nc(-c2ccc(Cl)cc2)[nH]c1=O,-10.5%
16,COC(=O)c1sccc1NC(=S)Nc1ccc(C)cc1,-27.1%
17,N#CCCSc1sc(=S)sc1SCCC#N,2.11%
18,O=C(Nc1ccccc1C(=O)NCc1c(F)cccc1Cl)c1ccccc1Cl,15.3%
19,Cc1cc(C)n(/N=c2\sc(-c3ccccc3)cn2C2CC3C=CC2C3)c(=O)c1C#N (stereo not given),-8.12%
20,Cc1nc(-c2ccc(NC(=O)COCC(=O)O)cc2)cs1,-4.96%
21,CCOC(=O)C(NC(=O)Nc1ccccc1)(Nc1ccccc1OC)C(F)(F)F (stereo not given),5.29%
22,S=C(Nc1cccnc1)N1CCCN(Cc2ccc(Cl)cc2Cl)CC1,14.2%
23,O=S(=O)(O)c1ncccn1,3.74%
24,CCOC(=O)Cc1nc(N)ncc1C(=O)OCC,-10.1%
